# Results taken from PubChem BioAssay.
# System: Noggin (protein binding on small-molecule microarray)
# Experiment: small molecules binding Noggin protein – biochemical, 635/667 nm fluorescence, primary screen (AID 1095);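 also: score merges 667 nm feature fluorescence with signal to noise over triplicate slides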
# Conditions: 635 nm fluorescence, higher = more signal
row,Compound,composite z-score
1,CO[C@H]1O[C@H](CO)[C@@H](OC(=O)Nc2ccc(C#N)cc2)[C@@H]2OC(=O)[C@H](Cc3cccc(Br)c3)C/C=C/C[C@@H](Cc3cccc(Br)c3)C(=O)O[C@@H]12,0.432
2,COC(=O)[C@@]1(Cc2ccccc2)[C@H]2c3cc(C(=O)N(C)C)n(CCn4cc([N+](=O)[O-])nc4C)c3C[C@H]2CN1C(=O)c1ccccc1,0.0356
3,Cc1ccc(N2C(=O)c3ccccc3[C@](C)(C(=O)NCc3ccccc3)[C@@H]2c2ccc(CO)cc2)nc1,0.184
4,COC(=O)[C@@]1(Cc2ccc(F)cc2)[C@H]2c3cc(C(=O)N4CCCC4)n(C)c3C[C@H]2CN1C(=O)c1ccccc1,-0.662
5,CC(C)C(=C=CC[C@@H](O)c1cccc(OCCO)c1)C[C@@H](O)c1ccccn1,0.38
6,O=C(O)[C@H]1C[C@H]2C(=O)N[C@@H](Cc3ccccc3)C(=O)N2[C@H]1c1cccc(OCCO)c1,1.74
7,COc1ccc([Si](C)(C)[C@@H]2[C@@H](CC(=O)N3Cc4ccccc4C[C@H]3CO)O[C@]3(C(=O)N(Cc4ccc(N5CCC5=O)cc4)c4ccccc43)[C@H]2C)cc1,1.32
8,Cc1ccc([C@H]2C(C(=O)O)=C[C@@H](C(C)(C)C)N2S(=O)(=O)c2ccc(C)cc2)cc1,0.101
9,CN1C(=O)[C@@]2(Cc3ccccc3)N=C(c3ccc(OCCCO)cc3)O[C@H]2c2ccccc21,0.955
10,COCCCNC(=O)[C@@]1(Sc2ccc(C)cc2)CC(=O)N(C(C)C)[C@@H]1c1ccc(CO)cc1I,-0.926
11,CC(C)C(=C=CC[C@@H](O)c1cccc(OCCO)c1)C[C@@H](O)COCc1ccccc1,0.573
